This is a sample that favours compounds with a hit; in the whole collection about 3.5% have one here.
TEAD-YAP inh – TEAD-YAP interaction inhibition. inhibition, % at 9.12 µM. AID 1259422. 1.4% of 640,000 active. HEK-TIYL cells, TEAD-Gal4/YAP UAS-luciferase luminescence; in the data active means inhibition above about 32%
FBW7 act – human FBW7 E3 ligase activation, primary screen | Q969H0 | AlphaScreen FBW7–phospho-cyclin E peptide binding, activator screen | normalized activity (activation), % at 26.1 µM | 0.13% of 650,000 active; in the data active means normalized activity above about 1.9%;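 further: purified mutant Fbw7 with reduced substrate affinity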
MITF primary – blocks human microphthalmia-associated transcription factor | AlphaScreen MITF homodimerization, bead proximity signal | O75030 | 0.91% of 650,000 active | inhibition, % at 2.6 µM; in the data active means inhibition above about 50%
GPR151 activ – activators of human GPR151 | Q8TDV0 | PathHunter beta-arrestin GPR151 cells, luminescence | AID 1508602 | activation, % at 11.2 µM | 1% of 650,000 active; in the data active means activation above about 4.9%
Target sequence (Q8TDV0 whole entry, looked up): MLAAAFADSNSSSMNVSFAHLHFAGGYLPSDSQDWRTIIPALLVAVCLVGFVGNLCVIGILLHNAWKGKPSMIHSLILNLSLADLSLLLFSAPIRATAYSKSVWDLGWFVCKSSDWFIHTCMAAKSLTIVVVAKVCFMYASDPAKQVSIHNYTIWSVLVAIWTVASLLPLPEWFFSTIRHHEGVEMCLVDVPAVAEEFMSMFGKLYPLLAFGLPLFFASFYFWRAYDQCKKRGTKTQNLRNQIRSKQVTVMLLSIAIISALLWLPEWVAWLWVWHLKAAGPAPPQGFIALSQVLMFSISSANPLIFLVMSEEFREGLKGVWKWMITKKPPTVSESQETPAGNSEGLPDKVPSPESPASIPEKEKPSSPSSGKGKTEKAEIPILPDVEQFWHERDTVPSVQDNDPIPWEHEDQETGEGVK
A number is an active result; - = inactive.

SMILES | TEAD-YAP inh | FBW7 act | MITF primary | GPR151 activ
COc1ccc(-c2cc(=O)c3c(O)cc(O)cc3o2)cc1O | - | - | - | -
COc1ccc2nc(NC(=O)c3cc([N+](=O)[O-])ccc3Cl)sc2c1 | 33 | - | - | -
CC(C)CNc1ncnc2ccccc12 | - | - | - | -
COC(=O)c1[nH]c2ccc(C)cc2c1NC(=O)CN1CCOCC1 | - | - | - | -
COc1ccc(/C=N/NC(=O)c2cc(O)c(O)c(O)c2)cc1Cn1cc([N+](=O)[O-])cn1 | - | - | 73 | -
NC1=NC(=O)/C(=C/c2ccc(-c3cccc(C(=O)O)c3)o2)S1 | 70 | - | - | -
OC1CCC(Nc2nccn3c(-c4ccc5c(c4)OCO5)cnc23)CC1 (stereo unspecified) | - | 1.9 | - | -
COC(=O)COc1cccc(/C=C2\Oc3cc(OC)ccc3C2=O)c1 | - | - | - | -
Brc1ccc(-c2nc(-c3ccccn3)no2)cc1 | 90 | - | - | -
NC(=O)NC(=O)COC(=O)c1oc2ccccc2c1COc1ccccc1 | - | - | - | -
COc1cccc(C2C=C(c3cccc(Br)c3)Nc3ncnn32)c1 (stereo unspecified) | 39 | - | - | -
COc1ccc(C(=O)COC(=O)c2ccco2)cc1OC | - | - | - | -
COc1ccccc1NC(=O)c1ccc(SCC(=O)N2CCC3(CC2)OCCO3)c([N+](=O)[O-])c1 | 38 | - | - | -
O=C(CCl)N(Cc1ccccc1)C1CCS(=O)(=O)C1 (stereo unspecified) | 56 | - | - | -
c1ccc(Nc2nc(NCc3nc4ccccc4[nH]3)c3ncn(-c4ccsc4)c3n2)nc1 | 78 | - | - | -
NCCCNc1c2c(nc3cc(-c4cccc(F)c4)nn13)CCC2 | - | - | - | -
COc1ccc2c(=O)c(-c3cscn3)coc2c1 | 44.2 | - | - | -

Screening data as filed in PubChem.
